Rows were chosen to be rich in hits. Some 1.1% of all compounds tested hit in one or more screens of this group.
aDG glyco up: alpha-DG glycosylation activation. Pro5-aDG cells, alpha-DG glycosylation AlphaScreen (IIH6); 0% Pro5, 100% B10-LARGE cell signal. activation, % at 10 µM. hit rate 0.22% among 360,000. AID 624168;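 active = activation of at least 8% versus controls, or a plate z-score of at least 8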;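 also: Pro5 are CHO cells carrying HIG-tagged alpha-DG that lacks glycosylation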
NPR2 activator: GC-B (human) receptor activation. P20594. HEK293-GC-B cells, CNP EC30, cGMP TR-FRET; 0% at EC30 CNP, 100% saturating CNP. activation, % at 10 µM. hit rate 0.11% among 370,000;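 active = activation at 10 µM reaching about 35% in either raw or pattern-adjusted values, limit read from the data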
FAS TE block: FAS thioesterase (human) inhibition | hit rate 0.67% among 360,000 | recombinant FAS-TE, OMFH fluorogenic substrate, fluorescence endpoint | AID 602261 | inhibition, % at 15 µM | P49327;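 active = compounds whose normalised, plate-corrected inhibition of enzyme fluorescence in the single-dose primary screen is 50% or more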;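 also: 0% = DMSO with enzyme and 100% = substrate without enzyme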
GC-A act: GC-A (human) enzyme activation; HEK293 GC-A cells, cGMP TR-FRET, EC30 ANP; 0% at EC30 ANP, 100% saturating ANP; activation, % at 10 µM; hit rate 0.14% among 370,000; in the data active = activation above about 40%
FAS-TE conf: confirmation of human fatty acid synthase thioesterase inhibitors. shares compounds with FAS TE block. hit rate 45% among 2,300. AID 624325. recombinant FAS-TE, OMFH fluorogenic substrate, fluorescence. inhibition, % at 15 µM;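 active = compounds inhibiting the enzyme by at least 50% at 15 µM in any one of the replicates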;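 also: 0% = enzyme with DMSO only and 100% = wells lacking enzyme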
* hit, by the source's call; x = no result shown.

SMILES	aDG glyco up	NPR2 activator	FAS TE block	GC-A act	FAS-TE conf
C#CCN(C[C@H]1[C@H](OC(=O)NCc2ccccc2)[C@H](OC(=O)NCc2ccccc2)C[C@H]2C(=O)N(c3ccccc3)C(=O)[C@@H]12)S(=O)(=O)c1ccc(C)cc1	0	4	62*	2	20
O=C(Cn1nc(-c2ccco2)ccc1=O)Nc1ccc(Cl)c(Cl)c1	0	-4	59*	1	36*
CC1CCN(S(=O)(=O)c2ccc(NC(=O)N3c4ccccc4Sc4ccccc43)cc2)CC1	0	4	62*	0	15
O=S1(=O)c2c(cccc2N2CC[C@H](O)C2)OCCCN1C1CC1	x	3	x	-1	x
O=C(c1cnn2c(C(F)F)cc(-c3ccccc3)nc12)N1CCc2ccccc21	0	-5	37	-8	x
CCc1ccccc1NC(=O)c1cc([N+](=O)[O-])ccc1N1CCOCC1	1	1	13	1	x
Cc1ccc(C(=O)NC2CCCCN(C)C2=O)cc1 (stereo not drawn)	x	-1	x	-1	x
COc1ccc(C(=O)OCCN(C)C2CN(Cc3cn(Cc4ccccc4Cl)nn3)S(=O)(=O)C2)cc1OC (stereo not drawn)	x	-7	x	-3	x
CC(C)(C)OC(=O)NCCCC[C@H](NC(=O)c1nc[nH]c1C(=O)NC1CCN(C(=O)OC(C)(C)C)CC1)C(=O)OC(C)(C)C	0	10	84*	0	59*
COc1cc(C2c3c(c(C)c(C)oc3=O)Oc3c(C)c(C)oc(=O)c32)ccc1OS(=O)(=O)c1ccc(C)cc1	0	6	84*	0	22
O=C(Nn1c(C2CCCCC2)nc2ccccc2c1=O)c1cc(Cl)ccc1[N+](=O)[O-]	0	-4	12	0	x
Cc1ccc(C)c(N2CCN(S(=O)(=O)c3ccc4c(c3)CC(C)N4C(=O)C3CC3)CC2)c1 (stereo not drawn)	0	-5	54*	-1	7
CCc1ccc([C@H]2[C@@H]3C(=O)C[C@@H]4C(=O)N(Cc5ccccc5)C(=O)[C@@H]4[C@@H]3CN2S(=O)(=O)c2ccc(C)cc2)cc1	0	1	59*	-2	12
O=C1OC(c2ccccc2)=NC12CC2c1ccc(Cl)cc1 (stereo not drawn)	0	-9	90*	-14	97*
C#CCN1CC(N(C)CCCO)CS1(=O)=O (stereo not drawn)	x	3	x	-1	x
CCOC(=O)C(OC(=O)c1sc(=S)n(C)c1C)C(C)=O (stereo not drawn)	0	1	-2	3	x
COc1cccc(-c2ccc3ncnc(NCc4cccc(C)c4)c3c2)c1	2	12	18	6	x
O=C(Nc1nc2cc3c(cc2s1)OCCO3)c1cccc(N2C(=O)CCC2=O)c1	0	0	-3	6	x
O=S1(=O)c2c(cccc2N2CCSCC2)Oc2ccccc2CN1Cc1cn(Cc2ccc(Cl)cc2)nn1	x	0	x	1	x
COc1ccc(C(=O)CN(CCC(=O)O)S(=O)(=O)c2ccc([N+](=O)[O-])cc2)cc1	0	7	71*	4	80*
COc1ccc(C)cc1S(=O)(=O)N(CC(=O)Nc1cc([N+](=O)[O-])ccc1C)c1ccc(C)c(C)c1	0	-2	65*	-3	19
CSc1ccc(COC(=O)c2cc([N+](=O)[O-])ccc2N2CCOCC2)cc1	0	-3	66*	-7	57*
O=C(CNc1cc(S(=O)(=O)N2CCCC2)ccc1OCC(F)(F)F)Nc1cccc(C(F)(F)F)c1	0	-1	64*	1	18
O=C(Cn1nc(-c2ccco2)ccc1=O)Nc1cc(C(F)(F)F)ccc1Cl	1	11	52*	1	73*
COC(=O)[C@H](CC(C)C)N(CCCc1cn(Cc2ccc(C)cc2)nn1)S(=O)(=O)c1ccccc1Br	x	10	x	-4	x
SMILES	aDG glyco up	NPR2 activator	FAS TE block	GC-A act	FAS-TE conf
CN(C)C(=O)COC(=O)c1ccccc1Nc1ccc(SC(F)F)cc1	0	1	38	42*	x
COC1=C(OC)C(=O)C(Sc2ccc3ccccc3c2)=CC1=O	0	20	14	40*	x
Cc1cccc(C2Nc3ccccc3C(=O)N2NC(=O)c2ccc([N+](=O)[O-])cc2)n1 (stereo not drawn)	0	10	53*	-3	62*
CC1=C(C(=O)OCC(Br)(Br)Br)C(c2cccc([N+](=O)[O-])c2)NC(=O)N1CCCC(=O)O (stereo not drawn)	0	-1	56*	-3	65*
COc1ccc(-n2nc(C(=O)NCC(=O)N3CCN(c4cccc(Cl)c4)CC3)c3ccccc3c2=O)c(OC)c1	0	-3	55*	-2	30
O=C(CCCC(=O)Nc1cccc(Br)c1)N/N=C/c1cc([N+](=O)[O-])ccc1O	0	6	54*	-5	72*
COCCNC(=S)N/N=C(\C)c1ccc(-n2ccnc2)cc1	4	-6	-6	-6	x

Bioassay records (PubChem BioAssay)
